Reference: PubChem BioAssay AID1851 (National Center for Advancing Translational Sciences (NCATS), 2009)
The campaign covered roughly 16,000 compounds. About 5,100 (32%) were called active. Another 25% or so got no clear call; they are omitted. The list shows a part of the results. A number with no mark means an inactive call. Calls come from the whole dose curve; as a rule, active = well fitted curve in the direction sought with a large enough effect; inconclusive = small, poorly fitted or top-dose-only effect, or effect the other way; inactive = no such curve, though single readings can be large or run the other way.

What follows are compounds tested against Cytochrome P450 3A4 (Homo sapiens) (UniProt P08684) (assay: Cytochrome panel assay with activity outcomes). Conditions: recombinant CYP, pro-luciferin dealkylation, luminescence, p450-cyp3a4; series mostly up to 57.1 µM; activity, negative = inhibition: at the top concentration.
Chain of Cytochrome P450 3A4 (Homo sapiens) (P08684 whole entry, looked up): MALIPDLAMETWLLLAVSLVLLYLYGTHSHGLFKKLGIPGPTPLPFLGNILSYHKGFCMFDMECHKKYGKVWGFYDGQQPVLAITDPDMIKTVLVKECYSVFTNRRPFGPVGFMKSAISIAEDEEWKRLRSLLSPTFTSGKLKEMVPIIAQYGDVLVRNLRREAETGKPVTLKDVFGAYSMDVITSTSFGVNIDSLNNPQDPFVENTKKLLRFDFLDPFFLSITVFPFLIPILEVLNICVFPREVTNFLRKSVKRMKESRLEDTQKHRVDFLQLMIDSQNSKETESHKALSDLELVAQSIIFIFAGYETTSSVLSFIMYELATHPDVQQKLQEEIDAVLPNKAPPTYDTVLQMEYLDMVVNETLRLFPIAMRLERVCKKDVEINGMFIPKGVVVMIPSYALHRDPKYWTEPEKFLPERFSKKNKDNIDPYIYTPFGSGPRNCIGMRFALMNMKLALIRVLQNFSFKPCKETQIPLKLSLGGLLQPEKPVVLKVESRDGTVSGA
% is set by controls: 0 for no effect and ±100 for the full control effect.

Row | Compound | AC50 | activity, negative = inhibition
1 | CC(C)=CCC/C(C)=C/CO/N=C1/C[C@@H](O)[C@@H](O)[C@@H]2[C@@H]3C(=O)N(Cc4ccc5c(c4)OCO5)C(=O)[C@H]3CC[C@@H]12 | 1.58 µM (active) | 
2 | C=CC[N+]1(CC#CCOC(c2ccccc2)c2ccccc2)CCOCC1 |  | -28.5%
3 | COc1cccc(NC(=O)CSc2nc3ccccc3cc2Cc2ccccc2)c1 | 3.55 µM (active) | 
4 | CC(CCc1ccccc1)NS(=O)(=O)c1ccccc1 (stereo not given) |  | -25.4%
5 | O=c1[nH]c2cc(Br)cnc2nc1/C=C(\O)c1ccc(F)cc1 | 5.01 µM (active) | 
6 | CCCc1nnc(SCC(=O)N2CCCCC2)n1CCCOC |  | -17.4%
7 | c1ccc(CNc2nc(-c3ccc4c(c3)OCO4)nc3ccccc23)cc1 | 1 µM (active) | 
8 | COc1ccccc1-c1nnc(NC(C)=O)s1 |  | -18.1%
9 | CSc1nnc(-c2sc(-c3ccccc3)nc2C)n1C |  | 10.5%
10 | Cn1c(=O)n(CCC(=O)O)c2ccccc21 |  | -1.84%
11 | CC1=C(C(=O)OCc2ccccc2)C(c2ccccc2)NC(=O)N1CCCCCC(=O)O (stereo not given) |  | -1.28%
12 | CCCCCCCC/C=C\CCCCCCCC(=O)NCCc1ccc(O)c(O)c1 | 3.16 µM (active) | 
13 | Brc1ccc(/C=C/C=N/Nc2nc3ccccc3s2)cc1 |  | 6.56%
14 | COc1cccc(N(CC(=O)Nc2cccc(C(C)=O)c2)S(C)(=O)=O)c1 | 11.2 µM (active) | 
15 | CN(C)S(=O)(=O)c1nc(Cl)c2[nH]cnc2n1 |  | -5.34% [at 11.4 µM]
16 | CC1(CCC(=O)OC2CCCCC2)OCCO1 |  | -7.62% [at 11.4 µM]
17 | CC1=NN(c2ccc(C)cc2C)C(=O)C1C(c1ccccc1)C1C(=O)N(c2ccc(C)cc2C)N=C1C (stereo not given) | 11.2 µM (active) | 
18 | COc1ccccc1-c1ccc2ncnc(NCCN3CCOCC3)c2c1 | 7.94 µM (active) | 
19 | c1ccc(-c2nnn(CCN3CCCCC3)n2)cc1 |  | -9.98% [at 11.4 µM]
20 | CS[C@]12C(=O)C[C@]3(C)[C@@H](CC[C@@]3(O)C(=O)CO)[C@@H]1CCC1=CC(=O)CC[C@]12C |  | -14.7% [at 11.4 µM]
21 | CCC1CC(CSc2ncn[nH]2)OC1=O (stereo not given) |  | -23.1%
22 | CCN1C(=O)[C@H]2[C@H]3[C@H](O)[C@H](O)C/C(=N/NC(=O)OCc4ccccc4)[C@H]3CC[C@@H]2C1=O |  | -12.4% [at 11.4 µM]
23 | Clc1ccccc1-c1nc(NCCN2CCOCC2)c2ccccc2n1 | 15.8 µM (active) | 
24 | COc1cccc(CNC(=O)C2CCN(S(=O)(=O)N3CCCCC3)CC2)c1 | 22.4 µM (active) | 

Row | Compound | AC50 | activity, negative = inhibition
25 | c1cncc(CNc2nc(-c3ccoc3)nc3ccccc23)c1 | 7.94 µM (active) | 
26 | CN(C)c1ccc(/C=C2/C(=O)N(c3ccc([N+](=O)[O-])cc3)N=C2N2CCOCC2)cc1 |  | -29%
27 | O=C1/C(=C\c2ccccn2)SC(=S)N1Nc1ncc(C(F)(F)F)cc1Cl | 3.16 µM (active) | 
28 | Cc1cccc2cc(=O)[nH]c(C)c12 |  | -18.7%
29 | CSc1ccc(C#N)cc1NC(=O)c1cccc(Cl)c1 | 25.1 µM (active) | 
30 | COc1cc(Cn2cnnn2)ccc1O |  | -9.86%
31 | O=C(O)C1(Nc2ccc(Cl)cc2)CCCC1 |  | -9.17% [at 11.4 µM]
32 | CCC(=O)O[C@@H]1[C@H](C)O[C@H](O[C@H]2[C@@H](N(C)C)[C@H](O)[C@@H](O[C@@H]3[C@@H](CC=O)C[C@@H](C)[C@@H](O)/C=C\C=C/C[C@@H](C)OC(=O)C[C@@H](OC(=O)CC)[C@H]3OC)O[C@H]2C)C[C@]1(C)O |  | -19% [at 25.6 µM]
33 | O=C1C2C3c4ccccc4C(c4ccccc43)C2C(=O)N1c1nc(-c2ccccc2)cs1 (stereo not given) |  | 0.59% [at 2.29 µM]
34 | CCCNc1[nH]c(=O)n(C)c(=O)c1N=O |  | -16% [at 2.29 µM]
35 | Cc1ccc(CN2CC34C=CC(O3)C(C(=O)NCc3ccco3)C4C2=O)cc1 (stereo not given) | 8.91 µM (active) | 
36 | CC(=O)Nc1ccc(S(=O)(=O)NCC2CCC(C(=O)N3CCN(c4ccccn4)CC3)CC2)cc1 (stereo not given) | 12.6 µM (active) | 
37 | CCOC(=O)c1c(NC(=O)Cn2nc([N+](=O)[O-])c(Br)c2C)sc2c1CCC(C)C2 (stereo not given) |  | -21.8% [at 2.29 µM]
38 | COCCNC(=O)c1onc(CSc2cccc(Cl)c2)c1C(=O)O |  | -29%
39 | CCC/C=C(\CCC)C(NC(=O)c1cccs1)c1ccc(C(=O)OC)cc1 (stereo not given) | 1.26 µM (active) | 
40 | O=c1cnc2cnc(Nc3ccccc3)nc2n1Cc1cccs1 | 15.8 µM (active) | 
41 | O=C(c1ccncc1)N1CCC[C@@]2(CCN(c3ccccn3)C2)C1 | 7.94 µM (active) | 
42 | Cc1ccc(-c2c3c(nc4sc(C(N)=O)c(N)c24)CCC3)cc1 |  | 0.806% [at 2.29 µM]
43 | COc1ccc(-c2cc(=O)c3c(O)cc(O)cc3o2)cc1 | 2.51 µM (active) | 
44 | CN(C(=O)c1c(O)c2ccccc2n(C)c1=O)c1ccccc1 |  | -26.7%
45 | CN1CCN(c2ncc3nc(-c4cc(F)cc(F)c4)c(=O)n(CCc4ccccc4)c3n2)CC1 | 25.1 µM (active) | 
46 | Cc1ccc(SCc2nnc(NC(=O)c3ccccc3)s2)cc1 |  | 6.01%
47 | O=C(CCCc1ccccn1)c1ccccc1 |  | -27.1% [at 11.4 µM]
48 | Cc1onc(-c2ccccc2Cl)c1C(=O)Nc1nnc(Cc2ccc(Cl)cc2)s1 | 3.16 µM (active) | 

Row | Compound | AC50 | activity, negative = inhibition
49 | O=C(O)c1cccc(SSc2cccc(C(=O)O)c2)c1 |  | -11.9% [at 11.4 µM]
50 | O=[N+]([O-])c1cccnc1NCCNc1ncc(C(F)(F)F)cc1Cl | 12.6 µM (active) | 
51 | O=C(O)CCc1ccc(-c2ccccc2)[nH]1 |  | -13.2% [at 11.4 µM]
52 | N#CCCn1c(=O)c(-c2ccc(Cl)cc2)nc2cnc(Oc3cccc(Cl)c3)nc21 |  | -0.801%
53 | CCCC12CN3CC(CCC)(CN(C1)C3C(O)C(O)C(O)CO)C2=O (stereo not given) |  | 0.643% [at 11.4 µM]
54 | CC(=O)NCCNc1ncnc2ccc(-c3ccoc3)cc12 |  | -28.8%
55 | Cc1cc(C)c2c(SCc3ccc(Cl)cc3Cl)nc(N)nc2n1 |  | 19.4% [at 11.4 µM]
56 | O=c1cnc2cnc(Nc3ccccc3)nc2n1CCc1ccccc1 |  | -18.6%
57 | CCNc1nc(Oc2c(Cl)cccc2Cl)cc(C(F)(F)F)n1 |  | -8.36%
58 | O=C(CN1C(=O)c2cccc3cccc(c23)C1=O)N1CCCCCC1 | 10 µM (active) | 
59 | Cc1c(C)c2c(c(C)c1O)CC[C@@](C)(CCC[C@@H](C)CCC[C@@H](C)CCCC(C)C)O2 |  | 11.9% [at 25.6 µM]
60 | CCOC(=O)c1sc2nc(CC(=O)OC)nc(NCc3ccc(F)cc3)c2c1C | 4.47 µM (active) | 
61 | Cc1cc(NC(=O)CCCC(=O)OCC(F)(F)C(F)F)cc(C)c1C(=O)O |  | -0.842%
62 | Fc1ccc2nc3[nH]c4ccccc4c3nc2c1 | 14.1 µM (active) | 
63 | C=CC[C@@H]1C=C[C@H](Oc2ccc(C)cc2)[C@H](COC(=O)NCc2cccc3ccccc23)O1 | 3.16 µM (active) | 
64 | CN(Cc1ccco1)c1ncnc2ccc(-c3cccnc3)cc12 | 3.98 µM (active) | 
65 | CNc1ccnc(-c2ccccc2CN(C)C)n1 |  | -20.8%
66 | CCn1cc(C(=O)NCC(=O)OC)c2cc(OC)c(OC)cc2c1=O |  | -18.8%
67 | COC(=O)N1CCC2(CCCN(Cc3cc(C(F)(F)F)cc(C(F)(F)F)c3)C2)CC1 |  | -0.66%
68 | Cn1ncc([N+](=O)[O-])c1C(=O)N1CCOCC1 |  | -9.46% [at 2.29 µM]
69 | CCOC(=O)N1CCN(C(=O)c2cc(-c3ccc(F)cc3)[nH]c2C)CC1 | 11.2 µM (active) | 
70 | FC(F)(F)c1cc(-c2ccco2)nc(NCc2cccs2)n1 | 25.1 µM (active) | 
71 | Cc1ccc2cc3cc(C(=O)N4CCCCC4C)oc3nc2c1 (stereo not given) | 12.6 µM (active) | 
72 | Cc1cccc(CNc2ccnc(-c3ccc(C(=O)N(C)C)cc3)n2)c1 | 3.16 µM (active) | 

Row | Compound | AC50 | activity, negative = inhibition
73 | CC(C)NCCOCCSc1ccc(Cl)cc1 |  | -10.4%
74 | CCCc1cc(=O)oc2c(CN3CCOCC3)c(O)ccc12 |  | 1.81% [at 2.29 µM]
75 | Cc1ccccc1NS(=O)(=O)c1cc(C(=O)Nc2cccc(N(C)S(C)(=O)=O)c2)ccc1C | 1 µM (active) | 
76 | CCc1ccc(C2=Nn3c(nnc3-c3cccs3)SC2)cc1 | 25.1 µM (active) | 
77 | CCc1ccc(OCC(=O)OC2CCS(=O)(=O)C2)cc1 (stereo not given) |  | 9.21%
78 | O=[N+]([O-])c1ccc(Cl)c(/C=N/N2CCN(Cc3ccccc3Cl)CC2)c1 |  | -13.7%
79 | O=C1C2[C@@H](c3ccccc3)N[C@@H](c3ccccc3)C1[C@H](c1ccccc1)N[C@H]2c1ccccc1 |  | 5.64% [at 11.4 µM]
80 | O=c1cc(CSc2nnc(-c3cccnc3)n2-c2ccccc2F)nc2sccn12 | 2.82 µM (active) | 
81 | COc1ccccc1-c1nc(NC2CC2)c2ccccc2n1 | 12.6 µM (active) | 
82 | Cc1cc(C)cc(-n2c(C)cc(C=C(C#N)C#N)c2C)c1 |  | 4.93%
83 | Cc1cccc(NC(=O)C23CCC(C)(C2Br)C3(C)C)c1 (stereo not given) | 12.6 µM (active) | 
84 | C#CCCCO/N=C1/C[C@@H](O)[C@@H](O)[C@@H]2[C@@H]3C(=O)N(Cc4ccccc4)C(=O)[C@H]3CC[C@@H]12 |  | -23.2% [at 11.4 µM]
85 | O=C(Nc1nccs1)C1Cc2ccccc2CN1S(=O)(=O)c1ccc(F)cc1 (stereo not given) | 3.16 µM (active) | 
86 | COC(=O)c1sccc1-c1ccc(C(=O)Nc2cccnc2)o1 | 14.1 µM (active) | 
87 | CCN=C(N)CSS(=O)(=O)O |  | -8.49% [at 11.4 µM]
88 | COCCNc1cc(-c2ccccc2CN(C)C)ncn1 |  | -14.6%
89 | Cc1cc(C)cc(Oc2nn[nH]n2)c1 |  | -23.8%
90 | COCCSc1nnc(NC(=O)C(C)(C)C)s1 |  | -12.7%
91 | CCCCC(=O)Nc1cc(OCC)c(NC(=O)c2ccccc2[N+](=O)[O-])cc1OCC | 7.08 µM (active) | 
92 | CCCc1cc2c(n1Cc1cc(F)cc(F)c1)C(C)C1CN(C(=O)c3ccccc3)C(C)(C(=O)OC)C21 (stereo not given) | 3.16 µM (active) | 
93 | CCOC(=O)N/N=C1/C[C@@H](O)[C@@H](O)[C@@H]2[C@@H]3C(=O)N([C@@H](C)c4ccccc4)C(=O)[C@H]3CC[C@H]12 |  | -23.4% [at 11.4 µM]
94 | CC(=O)c1sc(N)c(C(=O)OC(C)C)c1C |  | -29.5%
95 | CC(=O)N1c2c(cc(Br)cc2S(=O)(=O)NCC2COc3ccccc3O2)CC1C (stereo not given) | 7.94 µM (active) | 
